Assay [1] deals with human Caspase 2 (CASP2), CASP2 (gene 835) (UniProt P42575). The experiment in a line: NVS_ENZ_hCASP2: NovaScreen (NVS) Enzymatic Assay for human Caspase 2 (CASP2) (AID 2283135). Summed up:
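E. coli-expressed enzyme in a cell-free protease assay, fluorescence read 1 h after dosing. Compounds at 25 uM in duplicate, with concentration-response up to 50 uM for hits; loss of signal against DMSO baseline.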

The target of assay [2] is human Phosphatase and Tensin Homolog (PTEN), PTEN (gene 5728) (UniProt P60484). Briefly: NVS_ENZ_hPTEN: NovaScreen (NVS) Enzymatic Assay for human Phosphatase and Tensin Homolog (PTEN) (AID 2283203). An outline of the steps:
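Cell-free recombinant human PTEN with fluorescent substrate; product separated by electrophoretic mobility shift and read by fluorescence 1 h after dosing. Primary screen in duplicate at 25 uM, actives followed in concentration series versus DMSO.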

For assay [3], the target named is human Protein Tyrosine Phosphatase Receptor Type C (PTPRC), PTPRC (gene 5788) (UniProt P08575). The experiment in a line: NVS_ENZ_hPTPRC: NovaScreen (NVS) Enzymatic Assay for human Protein Tyrosine Phosphatase Receptor Type C (PTPRC) (AID 2283212). Summed up:
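Yeast-extracted human PTPRC used in a cell-free colorimetric enzyme activity read-out, 1 h after dosing. Primary screen in duplicate at 25 uM; actives rerun in concentration-response up to 50 uM, DMSO as baseline.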

Assay [4] deals with rat Neurotensin Receptor (NTS), Ntsr1 (gene 366274) (UniProt P20789). The experiment in a line: NVS_GPCR_rNTS: NovaScreen (NVS) G Protein-Coupled Receptor Assay for rat Neurotensin Receptor (NTS) (AID 2283308). Summed up:
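Rat forebrain membranes; radioligand binding with competitive displacement, read by filter-based scintillation counting 1 h after dosing. Primary screen in duplicate at 25 uM; actives (e.g., 30% inhibition) rerun in concentration-response up to 50 uM, loss-of-signal versus DMSO.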

Assay [5] concerns the target human Aurora Kinase A - serine/threonine-protein Kinase 6 (AurA), AURKA (gene 6790) (UniProt O14965). The experiment in a line: NVS_ENZ_hAurA: NovaScreen (NVS) Enzymatic Assay for human Aurora Kinase A - serine/threonine-protein Kinase 6 (AurA) (AID 2283142). An outline of the steps:
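Cell-free enzymatic assay with human Aurora A, 1 hour after dosing. Fluorescent substrate turnover detected after electrophoretic mobility shift separation of substrate and product. Screened at 25 uM, actives retested in concentration-response up to 50 uM.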

In assay [6] the test system is rat Monoamine Oxidase, MAO-A, Peripheral (MAOAP), gene 29253. The experiment in a line: NVS_ENZ_rMAOAP: NovaScreen (NVS) Enzymatic Assay for rat Monoamine Oxidase, MAO-A, Peripheral (MAOAP) (AID 2283237). An outline of the steps: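 Rat liver mitochondrial membranes served as the MAO-A source, with enzyme activity measured by radiometric scintillation counting 1.17 hours after dosing. Loss of signal was fitted against DMSO; primary screen used 25 uM in duplicate, follow-up used concentration series.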

Assay [7] has as its target Voltage-dependent N-type calcium channel subunit alpha-1B (Rattus norvegicus) (UniProt Q02294). The experiment in a line: NVS_IC_rCaChN: NovaScreen (NVS) Ion Channel Assay for rat Calcium Channel, Type N (CaChN) (AID 2283317).
Assay [8] addresses human Ephrin type-B Receptor 2 (EphB2), EPHB2 (gene 2048) (UniProt P29323). The experiment in a line: NVS_ENZ_hEphB2: NovaScreen (NVS) Enzymatic Assay for human Ephrin type-B Receptor 2 (EphB2) (AID 2283156). An outline of the steps: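 Recombinant kinase with fluorescent substrate, product separated by electrophoretic mobility shift, read 1 h after dosing. Duplicate 25 uM screen, then singleton concentration-response to 50 uM max; loss of signal versus DMSO.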

The target in assay [9] is human Ephrin type-A Receptor 2 (EphA2), EPHA2 (gene 1969) (UniProt P29317). The experiment in a line: NVS_ENZ_hEphA2: NovaScreen (NVS) Enzymatic Assay for human Ephrin type-A Receptor 2 (EphA2) (AID 2283155). Summed up: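 Cell-free recombinant EphA2 kinase with specific substrate, 1 h, fluorescence with electrophoretic mobility-shift separation of substrate and product. Primary screen at 25 uM in duplicate; hits retested in singleton concentration-response up to 50 uM, referenced to DMSO.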

For assay [10], the target named is human Fibroblast Growth Factor Receptor 1 (FGFR1), FGFR1 (gene 2260) (UniProt P11362). The experiment in a line: NVS_ENZ_hFGFR1: NovaScreen (NVS) Enzymatic Assay for human Fibroblast Growth Factor Receptor 1 (FGFR1) (AID 2283159).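 On AC50: hits lower the signal so potencies describe inhibitors of the kinase.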 An outline of the steps: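 Cell-free recombinant kinase with fluorescent substrate, product separated by electrophoretic mobility shift; read 1 hour after dosing, loss of signal relative to DMSO. Initial screen in duplicate at 25 uM, actives followed in concentration series.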

The target of assay [11] is human p21 Activated Kinase 4 (PAK4), PAK4 (gene 10298) (UniProt O96013). The experiment in a line: NVS_ENZ_hPAK4: NovaScreen (NVS) Enzymatic Assay for human p21 Activated Kinase 4 (PAK4) (AID 2283189). Summed up:
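Cell-free recombinant human PAK4 activity assay; fluorescent substrate and product separated by electrophoretic mobility shift, read 1 h after dosing. Initially tested in duplicate at 25 uM, relative to DMSO baseline.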

For assay [12], the target named is human Tyrosine Protein Kinase Receptor Tie-2 (Tie2), TEK (gene 7010) (UniProt Q02763). Briefly: NVS_ENZ_hTie2: NovaScreen (NVS) Enzymatic Assay for human Tyrosine Protein Kinase Receptor Tie-2 (Tie2) (AID 2283225). Summed up: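 Recombinant human Tie2 kinase activity was read cell-free by fluorescence with electrophoretic mobility shift, 1 hour after dosing. The screen used 25 uM in duplicate, then concentration-response up to 50 uM. Signal loss was scored against DMSO.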

For assay [13], the target named is rat Oxytocin Receptor (OXT), Oxtr (gene 25342) (UniProt P70536). The experiment in a line: NVS_GPCR_rOXT: NovaScreen (NVS) G Protein-Coupled Receptor Assay for rat Oxytocin Receptor (OXT) (AID 2283330). Summed up:
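Radioligand displacement on rat uterine membranes, 1 h incubation, filter-based scintillation counting. Chemicals were screened in duplicate at 25 uM, and those passing threshold were retested in concentration-response up to 50 uM. Loss of binding was fitted versus DMSO.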

The target of the next assay is PPP2CA (gene 5515) (UniProt P67775). The experiment in a line: NVS_ENZ_hPPP2CA: NovaScreen (NVS) Enzymatic Assay for human Protein Phosphatase 2 Aatalytic subunit Alpha (PPP2CA) (AID 2283199). Summed up:
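Recombinant human PPP2CA with fluorescent substrate; product separated from substrate by electrophoretic mobility shift, read 1.33 h after dosing. Duplicate single-point at 25 uM, then singleton concentration-response up to 50 uM; loss of signal versus DMSO.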

The target in assay [14] is Norway rat Vesicular Monoamine Transporter (VMAT2), neurotransmitter transporter, Slc18a2 (gene 25549) (UniProt Q01827). Briefly: NVS_TR_rVMAT2: NovaScreen (NVS) Transporter Assay for Norway rat Vesicular Monoamine Transporter (VMAT2), neurotransmitter transporter (AID 2283376).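 Further: actives lower the bound radioligand signal below the DMSO level.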 An outline of the steps:
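Rat forebrain tissue preparation used in a cell-free radioligand binding format; displacement read by filter-based scintillation counting 1 hour after dosing. Primary screen in duplicate at 25 uM, actives then run in concentration series; loss of signal versus DMSO baseline.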

The target of assay [15] is human MET Proto-Oncogene, Receptor Tyrosine Kinase (MET), MET (gene 4233) (UniProt P08581). Briefly: NVS_ENZ_hMet: NovaScreen (NVS) Enzymatic Assay for human MET Proto-Oncogene, Receptor Tyrosine Kinase (MET) (AID 2283180). Summed up: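 Cell-free MET kinase assay using recombinant protein and fluorescent substrate, with mobility-shift separation; read 1 h after dosing. Primary duplicate at 25 uM; actives in singleton concentration-response to 50 uM maximum. Signal loss versus DMSO.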

Assay [16] concerns the target human Matrix Metalloproteinase-1 (MMP1), MMP1 (gene 4312) (UniProt P03956). The experiment in a line: NVS_ENZ_hMMP1: NovaScreen (NVS) Enzymatic Assay for human Matrix Metalloproteinase-1 (MMP1) (AID 2283181). Summed up:
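Human MMP1 enzyme activity measured by fluorescence 1 h after dosing, cell-free, with a specific substrate. Screened in duplicate at 25 uM; hits (e.g. 30% inhibition) run in concentration-response up to 50 uM; loss of signal versus DMSO.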

The target in assay [17] is rat Monoamine Oxidase, MAO-B, Central (MAOBC), Maob (gene 25750) (UniProt P19643). The experiment in a line: NVS_ENZ_rMAOBC: NovaScreen (NVS) Enzymatic Assay for rat Monoamine Oxidase, MAO-B, Central (MAOBC) (AID 2283238). Summed up: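 Rat brain tissue extract served as the cell-free MAO-B source; enzyme activity was read by scintillation counting 1.17 hours after compound addition. Loss of signal versus DMSO baseline was fitted; primary single-concentration screen at 25 uM, follow-up concentration-response up to 50 uM.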

Assay [18] has as its system rat Monoamine Oxidase, MAO-A, Central (MAOAC), gene 29253. The experiment in a line: NVS_ENZ_rMAOAC: NovaScreen (NVS) Enzymatic Assay for rat Monoamine Oxidase, MAO-A, Central (MAOAC) (AID 2283243).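 Further: potency refers to inhibition seen as signal drop below DMSO baseline.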 Summed up:
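Steps: rat brain protein extract dosed with test chemical (25 uM, duplicate, primary); incubated 1.5 h; radiolabelled product separated from substrate and counted. Signal loss versus DMSO scored as inhibition.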

Where “and” joins values, the source holds several entries; their conditions need not be identical. Equal values may be shown once. Records with an inconclusive call do not appear. Calls of active or inactive are those of the source. How the source made its calls: active means hit-call score of the fitted dose curve at least 0.9, where 1 is the maximum; inconclusive means response in the unintended direction; inactive means score below 0.9.

This is an account of results in PubChem BioAssay (EPA / NIEHS).

Norway rat Vesicular Monoamine Transporter (VMAT2), neurotransmitter transporter, Slc18a2 (gene 25549), sequence (Q01827 whole entry, looked up): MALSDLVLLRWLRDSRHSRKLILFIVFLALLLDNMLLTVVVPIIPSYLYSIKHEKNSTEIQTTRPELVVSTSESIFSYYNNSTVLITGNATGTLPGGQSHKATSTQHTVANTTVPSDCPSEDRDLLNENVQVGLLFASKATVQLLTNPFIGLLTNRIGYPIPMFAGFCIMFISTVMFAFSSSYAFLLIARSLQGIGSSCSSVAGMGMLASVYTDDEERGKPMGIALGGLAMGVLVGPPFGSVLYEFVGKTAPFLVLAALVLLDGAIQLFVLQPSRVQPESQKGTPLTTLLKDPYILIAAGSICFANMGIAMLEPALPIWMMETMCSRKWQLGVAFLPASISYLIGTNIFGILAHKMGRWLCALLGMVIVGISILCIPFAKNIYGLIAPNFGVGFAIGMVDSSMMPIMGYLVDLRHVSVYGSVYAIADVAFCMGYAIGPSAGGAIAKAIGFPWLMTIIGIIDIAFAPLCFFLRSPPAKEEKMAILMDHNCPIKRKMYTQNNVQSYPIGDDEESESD
human Fibroblast Growth Factor Receptor 1 (FGFR1), FGFR1 (gene 2260), sequence (P11362 whole entry, looked up): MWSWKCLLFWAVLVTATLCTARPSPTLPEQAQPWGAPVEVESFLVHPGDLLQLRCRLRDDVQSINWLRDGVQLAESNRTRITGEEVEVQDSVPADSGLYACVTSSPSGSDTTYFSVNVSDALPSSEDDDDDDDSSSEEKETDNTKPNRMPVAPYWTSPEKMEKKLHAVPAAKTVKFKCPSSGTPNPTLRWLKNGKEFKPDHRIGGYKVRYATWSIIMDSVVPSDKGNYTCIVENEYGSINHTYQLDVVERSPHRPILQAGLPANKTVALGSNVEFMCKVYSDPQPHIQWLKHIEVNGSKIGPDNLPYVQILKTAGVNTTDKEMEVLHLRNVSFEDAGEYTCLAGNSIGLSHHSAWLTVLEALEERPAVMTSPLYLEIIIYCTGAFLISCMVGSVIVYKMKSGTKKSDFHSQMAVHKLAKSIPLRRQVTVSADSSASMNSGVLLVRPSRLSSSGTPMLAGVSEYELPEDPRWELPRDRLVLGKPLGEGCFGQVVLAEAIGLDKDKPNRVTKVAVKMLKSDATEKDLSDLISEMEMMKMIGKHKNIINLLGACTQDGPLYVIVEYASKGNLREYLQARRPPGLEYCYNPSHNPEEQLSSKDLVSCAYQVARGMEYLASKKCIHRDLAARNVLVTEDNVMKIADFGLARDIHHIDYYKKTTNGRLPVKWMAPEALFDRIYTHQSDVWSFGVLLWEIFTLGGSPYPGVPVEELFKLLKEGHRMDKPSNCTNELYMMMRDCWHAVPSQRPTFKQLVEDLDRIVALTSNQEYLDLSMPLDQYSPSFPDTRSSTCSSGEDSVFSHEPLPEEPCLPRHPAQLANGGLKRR
human Phosphatase and Tensin Homolog (PTEN), PTEN (gene 5728), sequence (P60484 whole entry, looked up): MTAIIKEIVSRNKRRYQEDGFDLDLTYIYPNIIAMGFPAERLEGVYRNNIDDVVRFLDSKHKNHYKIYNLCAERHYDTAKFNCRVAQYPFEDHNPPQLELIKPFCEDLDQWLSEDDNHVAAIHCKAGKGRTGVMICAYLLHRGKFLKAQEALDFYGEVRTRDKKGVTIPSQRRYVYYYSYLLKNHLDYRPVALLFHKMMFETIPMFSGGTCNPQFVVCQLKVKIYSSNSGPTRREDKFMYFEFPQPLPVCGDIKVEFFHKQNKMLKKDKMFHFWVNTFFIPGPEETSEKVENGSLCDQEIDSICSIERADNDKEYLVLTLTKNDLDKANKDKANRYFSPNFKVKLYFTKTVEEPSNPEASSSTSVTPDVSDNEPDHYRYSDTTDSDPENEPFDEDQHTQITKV
human Matrix Metalloproteinase-1 (MMP1), MMP1 (gene 4312), sequence (P03956 whole entry, looked up): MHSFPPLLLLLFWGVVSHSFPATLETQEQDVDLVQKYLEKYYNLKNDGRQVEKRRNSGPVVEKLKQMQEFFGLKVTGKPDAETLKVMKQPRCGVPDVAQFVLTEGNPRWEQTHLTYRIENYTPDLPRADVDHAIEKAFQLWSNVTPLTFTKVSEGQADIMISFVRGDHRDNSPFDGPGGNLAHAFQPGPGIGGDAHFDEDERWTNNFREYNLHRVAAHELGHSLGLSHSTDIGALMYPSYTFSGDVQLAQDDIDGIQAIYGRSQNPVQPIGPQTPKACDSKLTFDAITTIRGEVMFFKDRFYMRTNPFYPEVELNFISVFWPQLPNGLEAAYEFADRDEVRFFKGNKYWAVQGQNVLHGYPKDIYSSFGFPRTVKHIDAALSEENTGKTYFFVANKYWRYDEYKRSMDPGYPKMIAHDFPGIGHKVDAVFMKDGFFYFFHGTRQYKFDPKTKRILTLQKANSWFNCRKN
human Tyrosine Protein Kinase Receptor Tie-2 (Tie2), TEK (gene 7010), sequence (Q02763 whole entry, looked up): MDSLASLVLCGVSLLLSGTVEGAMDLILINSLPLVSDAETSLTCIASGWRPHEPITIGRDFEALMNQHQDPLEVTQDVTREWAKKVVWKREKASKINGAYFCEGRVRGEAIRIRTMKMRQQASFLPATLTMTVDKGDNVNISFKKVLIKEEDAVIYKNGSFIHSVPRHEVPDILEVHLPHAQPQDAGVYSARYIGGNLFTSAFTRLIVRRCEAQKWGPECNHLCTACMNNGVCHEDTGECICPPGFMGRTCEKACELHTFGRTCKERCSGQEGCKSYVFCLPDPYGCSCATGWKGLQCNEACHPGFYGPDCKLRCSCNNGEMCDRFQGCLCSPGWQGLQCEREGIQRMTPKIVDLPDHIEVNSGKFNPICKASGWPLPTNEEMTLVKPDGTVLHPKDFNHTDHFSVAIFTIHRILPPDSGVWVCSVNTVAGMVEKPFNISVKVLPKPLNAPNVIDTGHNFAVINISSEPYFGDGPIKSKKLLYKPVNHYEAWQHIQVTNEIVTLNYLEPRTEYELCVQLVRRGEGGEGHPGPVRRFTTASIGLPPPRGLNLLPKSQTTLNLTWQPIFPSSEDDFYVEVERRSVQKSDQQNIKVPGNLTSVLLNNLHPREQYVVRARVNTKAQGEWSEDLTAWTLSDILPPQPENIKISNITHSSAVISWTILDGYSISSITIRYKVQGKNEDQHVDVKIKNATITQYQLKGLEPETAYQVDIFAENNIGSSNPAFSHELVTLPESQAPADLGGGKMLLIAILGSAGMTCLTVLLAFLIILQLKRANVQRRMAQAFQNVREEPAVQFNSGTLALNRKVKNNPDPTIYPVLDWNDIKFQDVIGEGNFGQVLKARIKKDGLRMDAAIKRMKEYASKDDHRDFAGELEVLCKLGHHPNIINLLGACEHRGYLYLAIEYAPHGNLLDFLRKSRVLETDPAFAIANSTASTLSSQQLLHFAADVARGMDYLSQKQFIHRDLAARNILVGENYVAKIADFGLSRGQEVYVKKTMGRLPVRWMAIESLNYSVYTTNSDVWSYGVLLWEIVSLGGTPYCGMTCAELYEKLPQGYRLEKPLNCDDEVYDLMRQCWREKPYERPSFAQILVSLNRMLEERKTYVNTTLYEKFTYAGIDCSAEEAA
human Caspase 2 (CASP2), CASP2 (gene 835), sequence (P42575 whole entry, looked up): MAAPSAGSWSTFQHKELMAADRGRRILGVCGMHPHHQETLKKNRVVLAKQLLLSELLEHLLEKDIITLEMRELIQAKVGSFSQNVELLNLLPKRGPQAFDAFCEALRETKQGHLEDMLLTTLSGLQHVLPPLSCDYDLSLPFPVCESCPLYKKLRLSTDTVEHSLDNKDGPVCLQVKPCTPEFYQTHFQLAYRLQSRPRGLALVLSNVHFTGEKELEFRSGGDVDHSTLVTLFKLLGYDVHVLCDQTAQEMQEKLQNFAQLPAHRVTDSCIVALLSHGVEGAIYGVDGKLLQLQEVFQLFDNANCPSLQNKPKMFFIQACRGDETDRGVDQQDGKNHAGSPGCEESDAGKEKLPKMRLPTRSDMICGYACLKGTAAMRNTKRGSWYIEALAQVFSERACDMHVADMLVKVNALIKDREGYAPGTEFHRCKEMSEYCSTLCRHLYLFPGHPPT
human Aurora Kinase A - serine/threonine-protein Kinase 6 (AurA), AURKA (gene 6790), sequence (O14965 whole entry, looked up): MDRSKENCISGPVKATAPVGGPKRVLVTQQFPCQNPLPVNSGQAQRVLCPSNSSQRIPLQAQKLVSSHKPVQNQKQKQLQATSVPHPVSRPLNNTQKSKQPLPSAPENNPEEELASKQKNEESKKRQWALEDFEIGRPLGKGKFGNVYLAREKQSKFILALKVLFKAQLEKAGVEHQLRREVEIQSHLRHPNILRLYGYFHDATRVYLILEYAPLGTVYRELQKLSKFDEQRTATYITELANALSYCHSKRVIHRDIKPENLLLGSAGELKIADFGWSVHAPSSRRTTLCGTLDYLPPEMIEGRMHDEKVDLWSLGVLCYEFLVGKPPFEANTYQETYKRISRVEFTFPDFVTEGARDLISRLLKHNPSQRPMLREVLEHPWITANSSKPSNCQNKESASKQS
human p21 Activated Kinase 4 (PAK4), PAK4 (gene 10298), sequence (O96013 whole entry, looked up): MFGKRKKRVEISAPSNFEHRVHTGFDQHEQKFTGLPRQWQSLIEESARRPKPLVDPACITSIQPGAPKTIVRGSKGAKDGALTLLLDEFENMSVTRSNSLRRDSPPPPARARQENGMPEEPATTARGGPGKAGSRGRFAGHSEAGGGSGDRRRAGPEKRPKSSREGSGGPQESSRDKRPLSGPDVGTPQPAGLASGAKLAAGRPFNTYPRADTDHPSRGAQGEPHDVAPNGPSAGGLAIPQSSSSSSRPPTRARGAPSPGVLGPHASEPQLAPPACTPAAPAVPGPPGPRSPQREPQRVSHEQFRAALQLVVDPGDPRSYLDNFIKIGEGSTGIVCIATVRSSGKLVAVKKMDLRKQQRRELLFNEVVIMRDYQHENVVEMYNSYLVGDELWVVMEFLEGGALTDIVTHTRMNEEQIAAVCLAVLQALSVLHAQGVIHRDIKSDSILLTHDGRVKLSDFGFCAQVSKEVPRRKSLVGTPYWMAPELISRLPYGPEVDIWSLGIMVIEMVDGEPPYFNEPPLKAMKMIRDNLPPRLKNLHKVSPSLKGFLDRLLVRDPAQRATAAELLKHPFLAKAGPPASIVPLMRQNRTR

For `O=S(=O)(O)c1ccc(N=Nc2c(O)ccc3cc(S(=O)(=O)O)ccc23)cc1`, the AC50 (as a rule, the midpoint of the concentration-response curve, whichever way the signal moves) in assay [1] is 20.4 µM (active). For the same compound, the call in [2], in [3] and in assay [4] was inactive.
`O=C(N[C@@H](c1ccccc1)[C@@H]1CCCCN1)c1cccc(C(F)(F)F)c1Cl`: the compound was classed as inactive in [5] and in assay [6].
With `Cc1nccn1-c1ccc(Sc2cccc(C3(C(N)=O)CCOCC3)c2)cc1`, the outcome in assay [1] and in assay [7] was inactive.
Turning to `CCOC(=O)CC(CC(=O)OCC)(OC(C)=O)C(=O)OCC`, the call in assay [8] was inactive.
`CC[C@H](C)C(=O)O[C@H]1C[C@H](O)C=C2C=C[C@H](C)[C@H](CC[C@@H](O)C[C@@H](O)CC(=O)O)[C@H]21`: the result in assay [9], in [10], in assay [11], in assay [2], in [12] and in assay [6] was inactive. Also, the call in [13] was inactive.
On to `CC/C(=C(/CC)c1ccc(O)cc1)c1ccc(O)cc1`, for which the result (in assay [5]; with PPP2CA (gene 5515); in assay [2]; in assay [12]) was inactive. Further, the AC50 was 37 µM (active) in [10]; 12 µM (active) and 14.7 µM (active) and 20.5 µM (active) in assay [14].
As to `FC(F)(F)C(F)(F)C(F)(F)C(F)(F)C(F)(F)C(F)(F)CCI`, the call in assay [5], in assay [10], in assay [15], in [16], in assay [11] and in [2] was inactive. In addition, in [12], the compound was classed as inactive.
Turning to `CC(C)(O)c1coc(S(=O)(=O)NC(=O)Nc2c3c(cc4c2CCC4)CCC3)c1`, the result in assay [1], in assay [16] and in [2] was inactive.
Take `CC(C)(C)c1csc(-c2cc3cc(OCc4ccccc4CC(=O)O)ccc3o2)n1`: the result in [5] and in assay [7] was inactive. In [16], the AC50 is 22.5 µM (active).
On to `CO[C@H]1/C=C/O[C@@]2(C)Oc3c(C)c(O)c4c(O)c(c(/C=N/N5CCN(C)CC5)c(O)c4c3C2=O)NC(=O)/C(C)=C\C=C\[C@H](C)[C@H](O)[C@@H](C)[C@@H](O)[C@@H](C)[C@H](OC(C)=O)[C@@H]1C`, for which the call in assay [1] and in assay [14] was inactive.
Turning to `O=[N+]([O-])c1ccc(O)cc1`, the outcome in assay [1] was inactive. The AC50 in [16] was 16.9 µM (active); in [6], 19.2 µM (active); in assay [17] it was 18.1 µM (active); in [18], 16.6 µM (active).
With `OCCOCCOCCO`, the compound was classed as inactive in assay [5], in [2] and in assay [13].
Turning to `CC(C)c1ccc(C(=O)N=C(N)N)cc1S(C)(=O)=O`, the outcome in [5] and in assay [12] was inactive.
